Many of the other results were omitted from the sample, so hits are more common in it than they were.
HT1080-NT tox = kills 2HG-producing HT-1080-NT fibrosarcoma cells; actives 1.6% (n = 360,000); HT-1080-NT fibrosarcoma viability, CellTiter-Glo ATP luminescence, 48 h; Potency, µM (doses to about 46.1 µM), inactives show at the top dose activity, negative = less viability, hits mostly cytotoxic;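 note: NT is the 2HG producing partner of a matched IDH1 knockdown line; potency is the fitted concentration of half-maximal effect; 0% = DMSO-treated cells and -100% = media-only wells without cells; nearly all actives have a fitted effect of over 55% in size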
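HT-1080-NT; 750 cells/well; 5% FBS RPMI; 48 h compound, 37 degrees C; CellTiter-Glo luminescence; curve fitting and curve-class assignment.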
TDP1 cell CPT = growth inhibition of DT40 Tdp1-/-;hTDP1 cells with camptothecin (screen for TDP1 inhibitors); Potency, µM (doses to about 46.2 µM), for the others: top-dose activity change, negative = growth inhibition, hits mostly inhibitors; AID 686979; actives 12% (n = 420,000); chicken DT40 Tdp1-/-;hTDP1 cells + 20 nM CPT, ATP luminescence, 48 h; note: potency is the fitted concentration of half-maximal effect; nearly all actives have a fitted effect of over 55% in size
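Chicken DT40 Tdp1-/- cells complemented with human TDP1, 400 cells/well, exposed to compounds plus 20 nM camptothecin for at least 48 h at 37 C; viability read as ATP content by CellTiter-Glo luminescence.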
IL-1B inflam inh = inhibitors of inflammasome signaling (IL-1 beta secretion) | THP-1 LPS/ATP IL-1B secretion, AlphaLISA, 16 h; stronger effect = lower value | activity change, % at 57.5 µM | actives 4.7% (n = 360,000); in the data active = activity change below about -50%; inconclusive = mostly about -30% to -49%
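THP-1 cells pretreated 1 hr with compounds (up to 57.5 uM final), then stimulated with LPS (250 ng/mL final) plus ATP (1.25 mM final); secreted IL-1B measured by AlphaLISA after 16 hr, decreased signal indicating inhibition.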
HT1080 IDH1KD tx = toxicity to HT-1080 IDH1 knockdown cells (counter line); AID 686971; HT-1080 IDH1 knockdown viability, ATP luminescence, 48 h; actives 2% (n = 360,000); Potency, µM (series often up to 46.1 µM), for inactives: top-dose activity, negative = toxicity, hits mostly cytotoxic;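 note: potency is the fitted concentration of half-maximal effect; 0% = DMSO wells and -100% = cell-free medium wells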
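Cytotoxicity counter-line: IDH1KD HT-1080, 48 h, CellTiter-Glo. Curves classed by r2, magnitude and activity.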
12-LOX inh = blocks human arachidonate 12S-lipoxygenase | purified 12hLO, xylenol orange hydroperoxide absorbance | P18054 | actives 1.1% (n = 580,000) | Potency, µM (highest dose often 108 µM), inactives show at the highest dose activity change, negative = inhibition, actives largely listed as inhibitors; note: potency is the fitted concentration of half-maximal effect
Target sequence (P18054 whole entry, looked up): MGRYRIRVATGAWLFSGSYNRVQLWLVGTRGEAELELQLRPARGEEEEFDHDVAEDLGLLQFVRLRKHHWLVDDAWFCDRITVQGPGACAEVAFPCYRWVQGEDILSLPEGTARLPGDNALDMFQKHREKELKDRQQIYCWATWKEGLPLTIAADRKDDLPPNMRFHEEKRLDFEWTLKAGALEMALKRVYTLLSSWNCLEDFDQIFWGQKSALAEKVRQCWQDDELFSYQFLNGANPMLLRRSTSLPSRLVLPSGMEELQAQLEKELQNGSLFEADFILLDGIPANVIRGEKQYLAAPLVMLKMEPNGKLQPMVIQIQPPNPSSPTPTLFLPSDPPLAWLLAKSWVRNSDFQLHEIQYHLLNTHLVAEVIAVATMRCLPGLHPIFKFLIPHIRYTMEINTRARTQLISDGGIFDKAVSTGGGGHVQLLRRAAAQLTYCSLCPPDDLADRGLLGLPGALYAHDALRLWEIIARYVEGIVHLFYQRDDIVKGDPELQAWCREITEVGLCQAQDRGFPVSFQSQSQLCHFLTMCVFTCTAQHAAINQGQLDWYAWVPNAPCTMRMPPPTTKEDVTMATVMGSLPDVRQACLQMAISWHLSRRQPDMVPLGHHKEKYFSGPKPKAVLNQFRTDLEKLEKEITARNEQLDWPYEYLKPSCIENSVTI
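Hydroperoxide product was detected by ferrous iron/xylenol orange as the 573 to 405 nm absorbance ratio. Arachidonic acid at 40 uM (final) was turned over for 30 min at room temperature by 150 nM human 12hLO, pH 7.0 Hepes buffer, after 15 min compound preincubation.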
DT40 TDP1 no CPT = qHTS for Inhibitors of human tyrosyl-DNA phosphodiesterase 1 (TDP1): qHTS in cells in absence of CPT. actives 15% (n = 420,000). Potency, µM (top dose mostly 46.2 µM), inactives show at the highest dose activity change, negative = growth inhibition, hits mostly inhibitors. DT40 Tdp1-/- hTDP1 cells, no CPT, ATP luminescence, 48 h; note: potency is the fitted concentration of half-maximal effect; nearly all actives have a fitted effect of over 55% in size
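Readout: luminescence from CellTiter-Glo after 30 min in the dark at RT. Cells: DT40 Tdp1-/- with stable hTDP1, 400/well. Exposure: compounds alone, ≥48 hr, 37 °C.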
* = called active by the depositor; ? = inconclusive; · = no result shown; [ ] = another dose, or the depositor's remark. Unless noted, calls come from the whole dose curve; as a rule, active = well fitted curve in the direction sought with a large enough effect; inconclusive = small, poorly fitted or top-dose-only effect, or another doubt; inactive = no such curve, though single readings can be large; an effect the other way counts as inactive or inconclusive. Unless noted, % is set by controls: 0 for no effect and ±100 for the full control effect.

SMILES	HT1080-NT tox	TDP1 cell CPT	IL-1B inflam inh	HT1080 IDH1KD tx	12-LOX inh	DT40 TDP1 no CPT
Cc1ccc(-c2csc(=Nc3ccccc3)n2CCCO)cc1	·	16.4µM*	·	·	44.7µM*	10.3µM*
Cn1c(CC(=O)Nc2ccccc2)nnc1SCC(=O)c1ccc(C#N)cc1	·	·	·	·	-22.6%	·
COc1cc(OC)c(OC)cc1CN1CCOc2ccc(CN3CCN(C(C)=O)CC3)cc2C1	·	-7.5%[9.04 µM]	·	·	27.3%	20.6µM*
CCCc1nc(C(=O)N(C)CCSc2ccc(C)cc2)cs1	·	·	·	·	39.3%	·
COc1cc(OC)cc(C(=O)Nc2nc(CC(=O)NCc3ccc(F)cc3)cs2)c1	?	11.6µM*	1.5	?	?	8.2µM*
FC1CCN(Cc2cn(Cc3ccccc3)nc2-c2cc3ccccc3o2)CC1	·	·	·	·	3.9%	·
CCc1cc2c(=O)c(-c3ccc4c(c3)OCCO4)coc2c(CN2CCCCC2C)c1O (configuration not stated)	-15.0%	1.84µM*	?	?	-15.4%	1.46µM*
COc1ccc(CCNC(=O)c2nnn(CC(=O)Nc3cccc(F)c3)c2N)cc1OC	-17.3%	4.4%	-98.2*	-11.8%	-18.1%	-0.6%
CC(C)C[C@@H](CN1CCC[C@@H]1CN1C(=O)C(=O)NC[C@@H]1Cc1ccccc1)N1C[C@H](Cc2ccc(O)cc2)N(CC2CCCCCC2)C(=O)C1=O	?	?	-71.8*	?	?	?
Cc1ccc(C(OCC(C)(C)C[N+](C)(C)C)c2ccccc2)cc1 (configuration not stated)	2.4%	5.8µM*	-52.0*	1.0%	44.7µM*	5.17µM*
CC(=O)N1CCN(CC(=O)c2ccc(Br)cc2)CC1	-9.7%	-21.2%	26.9	-4.0%	-26.2%	-20.7%
Clc1ccc(CSc2ncnc3nc[nH]c23)cc1	-12.5%	?	-3.3	?	-1.5%	23.1µM*
Cc1ccc(C2=NNC(c3ccc(Cl)cc3)=Nc3ccccc32)o1	-13.6%	13µM*	-1.6	-9.3%	-21.1%	11.6µM*
O=c1c2ccccc2nc(-c2ccco2)n1Cc1ccccc1	3.4%	?	-11.1	-8.4%	?	?
O=C(O)c1ccccc1S(=O)(=O)Cc1ccc(Cl)cc1	·	·	·	·	-31.7%	·
Cc1cc(Nc2ccc3c(c2)OCCO3)c2cc(Cl)ccc2n1	1.0%	?	-115.7*	-17.4%	-15.9%	14.6µM*
Cc1ccc(-n2c(C)cc(C(=S)N3CCOCC3)c2C)cc1C	?	23.1µM*	-67.3*	17.4%[9.24 µM]	-23.6%	14.6µM*
Cc1ccc(C)c(NC(=O)C(Cc2ccccc2)n2cccc2)c1 (configuration not stated)	·	?	·	·	0.0%	16.4µM*
O=C(COc1ccc2ccc(=O)oc2c1)NCc1ccc(F)cc1	·	·	·	·	-0.4%	·
CCc1ccc2c(COC(=O)c3ccc4c(c3)nnn4CC)cc(=O)oc2c1	·	·	·	·	-16.9%	·
Cc1csc2nc(O)c(C(=O)NCC3CCCO3)c(=O)n12 (configuration not stated)	-18.6%	-13.4%	32.9	-10.8%	-16.2%	-11.1%
CCC1(c2cccc(Cl)c2)NC(=O)N(Cc2cc(C(=O)OC)c(C)o2)C1=O (configuration not stated)	-2.5%	25.9µM*	1.9	-1.2%	-17.2%	18.4µM*
Cc1cc(C(=O)N2CCC(c3nc(-c4ccccc4)no3)C2)n[nH]1 (configuration not stated)	·	·	·	·	48.3%	·
CCOC(=O)c1c(NC(=O)CN(CC)CC)sc2c1CCN(C(=O)OCC)C2	?	?	?	?	0.7%	25.9µM*
Cc1ccc(Cl)c(NC(=O)CCl)c1Cl	-27.3%	?	-91.2*	-10.1%	0.6%	?
SMILES	HT1080-NT tox	TDP1 cell CPT	IL-1B inflam inh	HT1080 IDH1KD tx	12-LOX inh	DT40 TDP1 no CPT
CCc1ccc2[nH]c(=O)c(CN(CCN(CC)CC)C(=O)NC3CCCCC3)cc2c1	16.4µM*	14.6µM*	-55.8*	?	357.4%	25.9µM*
CCOc1ccc(C(C)=O)cc1CSc1nnc(-c2cccs2)n1CC1CCCO1 (configuration not stated)	3.6%	?	?	1.5%	12.8%	18.4µM*
CCC(=O)N1Cc2ccccc2CC2(CCN(Cc3ccc(O)cc3)C2)C1 (configuration not stated)	·	·	·	·	11.7%[6.33 µM]	·
CCOc1ccc(Cl)cc1-c1cc(C(=O)Nc2ccc(OC)nc2)[nH]n1	-1.4%	?	-17.6	-12.4%	-6.2%	?
O=C1N[C@@H](Cc2ccccc2)COC(=O)[C@H](Cc2ccc(F)cc2)CC/C=C/C[C@H]1CC(=O)N(CCO)Cc1ccccc1	?	?	?	?	0.0%	?
O=C(/C=C/c1ccccc1)N1CCN(Cc2ccccc2)CC1	·	·	·	·	-3.7%	·
COC(=O)c1ccc(C(=O)OC)c(NC(=O)COC(=O)CC2CC3CCC2C3)c1 (configuration not stated)	4.8%	?	8.1	2.0%	-18.0%	23.1µM*
COc1ccc2cc(C(=O)NCc3ccco3)[nH]c2c1	·	·	·	·	2.3%	·
COc1cccc(CNc2ccc(N3CCC(C)CC3)cc2)c1OC	-26.1%	23.1µM*	-20.9	?	?	16.4µM*
COc1ccc(OC)c(NC(=O)Cn2c(=O)n(Cc3nc(C)no3)c(=O)c3ccccc32)c1	·	-3.6%	·	·	5.3%	3.2%
CC(=O)N1[C@@H]2c3ccc(-c4cccnc4)c(=O)n3C[C@@H]2[C@@H](CO)[C@@H]1C(=O)NCc1ccccc1Cl	·	·	·	·	-30.1%	·
COC[C@@H]1CN(C(=O)c2ccncc2)C[C@H]1c1ccncc1	·	·	·	·	8.3%	·
COc1ccc(-c2[nH]c(-c3ccc(F)cc3)nc2SCC(=O)Nc2ccc(OC)c(OC)c2)cc1	·	16.4µM*	·	·	-14.4%	?
C(=N\Nc1nc2ccccc2[nH]1)/c1cccc2cccnc12	?	2.59µM*	217.0	?	-12.3%	2.91µM*
Cc1ccc(C=Cc2ccccn2)cc1	18.9%	-16.9%	17.9	13.3%	-9.1%	?
Cc1ccc(C)c(N2CCN(C(=O)C3CCN(c4nnc(N5CCCC5=O)s4)CC3)CC2)c1	-3.7%	23.1µM*	?	-2.9%	0.0%	?
CC(C(=O)NC1C=CS(=O)(=O)C1)N1C(=O)/C(=C/c2ccc(Cl)cc2)SC1=S (configuration not stated)	-12.0%	?	-58.9*	-28.2%	39.8µM*	?
COc1ccc(NC2=NC3(CCCCC3)N=C(N)N2)cc1	11.3%	-14.3%	-85.5*	8.3%	-14.6%	-22.0%

Assay outcomes from PubChem.
